Several values for one entry are separate records, joined by “and”; a condition that tells them apart may be missing. Identical values can stand only once. In all, about 320,000 compounds went through this assay and about 480 (0.15%) were called active. Rule as the data show it: active = inhibition above about 33%; inactive = the rest. This excerpt belongs to a sample that is enriched for actives. Where a structure was tested more than once in an assay, its records may differ in their call.
biological target: Lytic switch protein BZLF1 (Epstein-Barr virus (strain B95-8)) (UniProt P03206); experiment: Zta-DNA interaction blockers, Epstein-Barr virus – biochemical, fluorescence polarization, single concentration, counter-screen for EBNA-1 inhibitor project, primary screen (AID 2234); conditions: ZTA-DNA binding, at 11 µM, stronger effect = higher value
Sequence (P03206 whole entry, looked up): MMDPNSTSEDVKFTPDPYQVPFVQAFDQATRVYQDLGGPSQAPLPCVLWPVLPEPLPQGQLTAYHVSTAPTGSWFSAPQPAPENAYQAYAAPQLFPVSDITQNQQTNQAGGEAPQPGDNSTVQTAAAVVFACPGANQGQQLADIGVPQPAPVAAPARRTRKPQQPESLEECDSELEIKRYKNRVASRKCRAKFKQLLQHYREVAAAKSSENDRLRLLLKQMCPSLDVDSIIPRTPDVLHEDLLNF

Row | SMILES | inhibition
1 | CC1(c2nnc(-c3ccncc3)o2)CC(c2cccnc2)=NO1 (stereo not given) | -4.98% (inactive)
2 | C=CCn1c(COc2ccc(F)cc2)nnc1SCC(=O)Nc1cccc(S(N)(=O)=O)c1 | 3.26% (inactive)
3 | O=C(OCC1O[C@@H](OC(=O)c2cc(O)c(O)c(O)c2)[C@@H](OC(=O)c2cc(O)c(O)c(O)c2)[C@@H](OC(=O)c2cc(O)c(O)c(O)c2)[C@@H]1OC(=O)c1cc(O)c(O)c(O)c1)c1cc(O)c(O)c(O)c1 (stereo not given in full) | 56.7% (active)
4 | COc1ccc(C(=O)NC2CC2)cc1OC1CCN(C/C=C/c2ccccc2)CC1 | -17.4% (inactive)
5 | CCN1C(=NCC(C)C)N[C@@H](CCc2ccccc2)[C@H](C(=O)NCC(C)C)[C@H]1C | -17.1% (inactive)
6 | CCOc1cc(-c2noc(CCCC(=O)NC3CCCCC3)n2)ccc1OC | -2.96% (inactive)
7 | O=C(CCCC(=O)N(CC(=O)NC1CCCC1)Cc1ccccc1Cl)Nc1ccccn1 | 2.7% (inactive)
8 | CCOc1ncccc1C(=O)OCC(=O)N1c2ccccc2CC1C (stereo not given) | 6.32% (inactive)
9 | COc1ccc(N2CC(NS(=O)(=O)c3ccc4ccccc4c3)CC2=O)cc1 (stereo not given) | -13.8% (inactive)
10 | CCN(CC)c1ccc(C(=O)Nn2c(C)nc3ccccc3c2=O)cc1 | -9.3% (inactive)
11 | COc1cc(-c2nnc(Cn3cc(C(F)(F)F)ccc3=O)o2)cc(OC)c1OC | 5.1% (inactive)
12 | Cc1ccc(-c2csc(NC(=O)C3=COCCO3)n2)cc1C | -12.1% (inactive)
13 | CCc1cc(=O)oc2c(C)c(OCC(=O)N3CC[C@@]4(O)CCCC[C@H]4C3)ccc12 | -6.49% (inactive)
14 | O=C(c1cc(S(=O)(=O)N2CCOCC2)ccc1Cl)N1CCOCC1 | 17.7% (inactive)
15 | Cc1csc(CN(C)C(=O)CC2C(=O)NCCN2CC(C)(C)C)n1 (stereo not given) | 5.13% (inactive)
16 | CCC(=O)Nc1ccc(C(=O)Nc2cc(C)on2)cc1 | -11.8% (inactive)
17 | O=C(Cc1ncc(C(F)(F)F)cc1Cl)Nc1cccc(Br)c1 | -13.5% (inactive)
18 | CCc1nc2ccccc2n(CCOCCOCCn2c(=O)c(CC)nc3ccccc32)c1=O | -7.86% (inactive)
19 | COC(=O)[C@H]1[C@H]2C[C@H]3c4[nH]c5ccccc5c4CCN3C[C@@H]2CC[C@@H]1O | -2.53% (inactive) and 42.8% (active)
20 | Cc1c(C(=O)c2cccc([N+](=O)[O-])c2)c2ccccn2c1CCC#N | -12.6% (inactive)
21 | Cc1ccc(Cc2nnc(SCC(=O)Nc3ccc(C)cc3C)[nH]c2=O)cc1 | 2.99% (inactive)
22 | FC(F)(F)c1ccc2c3n(nc2c1)CCN=C3c1ccc(Cl)cc1 | 0.92% (inactive)
23 | CC(=O)Nc1ccc(S(=O)(=O)N(C)c2ccc(OCC(=O)OCC(=O)N3CCCCC3)cc2)cc1 | -11.6% (inactive)
24 | Cc1ccc(Cc2nnc(SCC(=O)Nc3ccccc3C)[nH]c2=O)cc1 | 0.83% (inactive)
25 | Cn1c(=O)c2c(ncn2CCc2ccccc2)n(C)c1=O | -0.22% (inactive)

Row | SMILES | inhibition
26 | Cc1ccc(C2=NN(C(=O)CSc3nc(N)cc(N)n3)C(c3ccco3)C2)cc1 (stereo not given) | 0.17% (inactive)
27 | O=C(N/N=C/c1cccc2cccnc12)[C@H]1C[C@@H]1c1ccccc1 | -1.05% (inactive)
28 | N[C@@H](Cc1ccccc1)C(=O)N1CCOCC1 | 0.06% (inactive)
29 | CCC1Oc2ccccc2N(CC(=O)NCCCN2CCN(CC)CC2)C1=O (stereo not given) | -3.45% (inactive)
30 | O=C(/C=C/c1cc2c(cc1Br)OCO2)NCc1ccc(Cl)cc1 | -6.35% (inactive)
31 | O=C(NC1CCCCC1)N1CCc2[nH]c3ccccc3c2C1 | -20.7% (inactive)
32 | CN(C)/C=C(\C#N)C(=O)c1cccnc1Oc1cccc(F)c1 | 1.11% (inactive)
33 | O=C(CNS(=O)(=O)c1ccc(Br)s1)N1CCN(C(=O)c2ccco2)CC1 | 0.26% (inactive)
34 | O=C(COC(=O)c1ccc(S(=O)(=O)Nc2ccccc2)cc1)NCC1CCCO1 (stereo not given) | 1.03% (inactive)
35 | N#CCSc1nc2ccc(N3CCOCC3)cc2c(=O)n1CCc1ccccc1 | -10.6% (inactive)
36 | O=C(O)c1cc(S(=O)(=O)N(Cc2ccccc2)c2ccccc2)ccc1Cl | -1.08% (inactive)
37 | COc1ccc(N2CCN(CCNC(=O)CCN3C(=O)COc4ccccc43)CC2)cc1 | 3.46% (inactive)
38 | C#CCOCCOCCOCCNc1nc(N2CCN(C(=O)CCCCCCCCCCNC(=O)[C@H](CCCCN)n3cc(C)nn3)CC2)nc(N2CCN(C(=O)CCCCCCCCCCNC(=O)[C@H](CO)n3cc(CCCSC)nn3)CC2)n1 | 12.7% (inactive)
39 | O=C(Nc1ccccc1)c1cc2ccccc2[nH]1 | -12.6% (inactive)
40 | CCN1CCN(CCNC(=O)c2ccc(/C=C3/Sc4ccccc4N(Cc4cccc(C)c4)C3=O)cc2)CC1 | 56.8% (active)
41 | C#CCOCCOCCOCCNc1nc(N2CCN(C(=O)CCCCCCCCCCNC(=O)[C@H]([C@@H](C)CC)n3cc(CCCCN=C(N)N)nn3)CC2)nc(N2CCN(C(=O)CCCCCCCCCCNC(=O)[C@H](CO)n3cc(CCCSC)nn3)CC2)n1 | 134% (active)
42 | CC12c3ccccc3C(c3ccccc31)C1C(=O)N(Cc3cccnc3)C(=O)C12 (stereo not given) | 5.39% (inactive)
43 | COc1ccc(-c2nnc(SC(=O)N3c4ccccc4Sc4ccccc43)o2)cc1 | 6.65% (inactive)
44 | O=C(NC1CC1)C1=C[C@H](c2coc3ccccc3c2=O)C[C@H](OCCCCO)O1 | -2.42% (inactive)
45 | CCN(CC)S(=O)(=O)c1ccc(C(=O)N2CCN(C3=NS(=O)(=O)c4ccccc43)CC2)cc1 | -8.64% (inactive)
46 | COC(=O)Nc1ccc(S(=O)(=O)N(C)CC(F)(F)C(F)F)cc1 | 9.51% (inactive)
47 | Cc1cc(/C=C2\SC(=Nc3ccc(N4CCOCC4)cc3)N(C)C2=O)c(C)n1-c1cccnc1 | -10.5% (inactive)
48 | CCc1c(C)nc(N)n2c(SCC(=O)NC3CCCCC3)nnc12 | -21.8% (inactive)
49 | O=C(Cn1c(-c2ccc(Cl)cc2)noc1=O)N1CCN(c2ccccc2F)CC1 | -6.32% (inactive)
50 | Cc1ccc2c(c1)N(CC(=O)N1CCOCC1)C(=O)CO2 | -24.9% (inactive)

— PubChem BioAssay AID2234 (The Scripps Research Institute Molecular Screening Center, 2010)
